# Assay results published in PubChem BioAssay (NCI).
# This is part of a sample that, as a whole, favours compounds with a hit. Of some 83,000 tested, about 20% had one in any assay.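 Method: cells in 96-well plates; compound added at one concentration; 48 h incubation; percent growth measured; values under 10 scored active.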 Values without a mark were called inactive. The source made the active and inactive calls.
# Test system: MDA-MB-468 breast
# Assay: NCI-60 one-dose screen, 48 h (100 = growth as untreated, 0 = no growth, -100 = all killed)
# Conditions: 10 µM unless noted
row,Compound,growth
1,N[C@@H]1CCCN(c2c(/C=C3\SC(=O)NC3=O)cccc2-c2ccccc2)C1,55.8%
2,CCN(CC)c1ccc(C(=N)c2ccc(N(C)C)cc2)cc1,5.37% (active)
3,Cc1ccc(Nc2ccc(O)c3c2C(=O)c2c(O)ccc(Nc4ccc(C)cc4)c2C3=O)cc1,95.8%
4,c1cc2c(cc1-c1cnc3nonc3n1)OCO2,84.6%
5,O=C(N/N=C/c1c(Cl)cccc1Cl)c1ccc(C(F)(F)F)nc1Nc1cccc(C(F)(F)F)c1,11.9%
6,Cc1cc2nc3c4cc(N)ccc4n(CCN(C)C)c3nc2cc1C,-5.6% (active)
7,Oc1ccc(-c2nc3ccc4[nH]ncc4c3c3c2CCCC3)c2cccnc12,-17.1% (active)
8,CC(=O)C1C(=O)C(=O)N(c2ccc(Cl)c(Cl)c2)C1=O (stereo not given),115%
9,CC1C(/C=N/Nc2ccccc2)C(C#N)(C#N)C1(C#N)C#N (stereo not given),91.3%
10,COC(=O)[C@@H](C)CNS(=O)(=O)N(c1cc(C(F)(F)F)cc(C(F)(F)F)c1)C1CCN(Cc2ccc(F)cc2)CC1,23.6%
11,CCOc1c(C#N)nnc2c(C#N)c(NC(=O)c3ccccc3)nn12,103%
12,O=C(CCc1nnc2sc(-c3cc(O)c(O)c(O)c3)nn12)c1nc2ccccc2[nH]1,86.8%
13,COc1c(N2CC3CCCNC3C2)c(F)cc2c(=O)c(C(=O)N/N=C/c3ccc(Br)cc3)cn(C3CC3)c12 (stereo not given),97%
14,O=C(Nc1cccc(Cl)c1)Nc1nc2ccc(-c3cccc4ccccc34)cc2s1,37.6%
15,COc1ccc(C2C3=C(COC3=O)N(CCO)c3cc4c(cc32)CCC4)cc1OC (stereo not given),-17.1% (active)
16,O=S1(=O)OC(c2ccc(O)c(Cl)c2)(c2ccc(O)c(Cl)c2)c2ccccc21,114%
17,CCC(CC)N1C(=O)/C(=c2\sc3n(c2=O)C2C(NN=3)N(CC)C(=O)N2CC)c2ccccc21 (stereo not given),42.8%
18,Nc1ccc(C2=NN(C(=O)c3cc(-c4ccc(Cl)cc4)nc4ccccc34)C(c3ccccc3)C2)cc1 (stereo not given),7.91% (active)
19,CC(C)(C)c1cc(-n2c(-c3ccc(Cl)cc3)nc3cc(C(=O)Nc4ccc(Cl)cc4)ccc32)n[nH]1,51.7%
20,Nc1ccccc1-c1ccc(-c2ccc(Cl)cc2)c2c1[nH]c1ccccc12,91.5%

row,Compound,growth
1,O=C(Nc1nc(-c2ccc(Cl)cc2)cs1)c1cc(-c2ccc(Br)cc2)nc2ccc(Cl)cc12,98.7%
2,CC(=O)O[C@H]1CC[C@@]2(C)C(=CC[C@@H]3[C@@H]2CC[C@]2(C)C(=O)N(O)C(=O)C[C@@H]32)C1,83.6%
3,CCCCCCCCCCCCC1CCC(=O)O1 (stereo not given),105%
4,O=C(CBr)OCc1ccc([N+](=O)[O-])o1,109%
5,O=C(Nc1ccc(Cl)c(Cl)c1)OCc1ccco1,0.972% (active)
6,Cc1csc(/N=C(N)/N=C(\N)c2cccs2)n1,120%
7,Cc1c(C(N)=O)sc2c1c(=O)n(Cc1ccccc1)c1nnc(SCC(=O)Nc3ccc(Cl)cc3)n21,39.6%
8,CCOc1ccccc1/C=N\N=C(N/N=C/c1ccccc1OCC)N/N=C/c1ccccc1OCC,-30.4% (active)
9,O=C1C[C@@H]2/C(=C(O)\C=C\c3ccccc3)C(=O)C=C[C@@H]2O1,-76.9% (active)
10,Nc1ccc2c(c1)Cc1cc(N)c(Br)cc1-2,81.9%
11,CCc1nc2cc(/C=C/C(=O)NO)ccc2c(=O)n1CCc1ccc(F)cc1,-11.6% (active)
12,C#Cc1cccc(NC(=O)Nc2cccc(NC(=O)CCl)c2)c1,-43.5% [8.25 µM] (active)
13,COC(=O)c1ccc(NC2=C/C(=N/S(=O)(=O)c3ccc(C(=O)O)cc3)c3ccccc3C2=O)cc1,-37.4% (active)
14,O=C(COc1cc(O)c2c(=O)cc(-c3ccccc3)oc2c1)Nc1ccccc1C(F)(F)F,67.6%
15,N#Cc1c(-c2ccc(Cl)cc2)nc(SCc2ccccc2)nc1N1CCNCC1,10.3%
16,CCCC(O)Cn1ncc(C(=O)OCC)c1NC(=O)NCc1cccc(F)c1 (stereo not given),97.3%
17,O=C(CCCCCCN1CC(=O)N2[C@H](c3ccc(Br)cc3)c3[nH]c4ccccc4c3C[C@@H]2C1=O)NO,33.9%
18,CN1CC[C@H](c2c(O)cc(O)c3c(=O)cc(-c4ccccc4Cl)oc23)[C@H](O)C1,-42.7% (active)
19,O=C(NCC(c1ccsc1)N1CCCCCC1)c1ccc(C(F)(F)F)cc1 (stereo not given),95.3%
20,CCn1ccnc1C(=O)/C=C/c1ccc(CC(=O)Nc2ccc(F)cc2)cc1,-13.8% (active)
